# Lassa entry inh – Lassa virus entry inhibition; Lassa virus pseudotype entry inhibition, cell reporter; Potency, µM (series often up to 37.9 µM), without a hit: top-dose activity change, negative = inhibition, usual class: inhibitors; 300,000 compounds, 1.2% hits; AID 540256; calls by dose curve; tested in HEK293 cells; also: nearly all actives have a fitted effect of over 50% in size
# HCV inh – inhibitors of hepatitis C virus infection; Huh7.5.1 HCVcc-Cre infection, luciferase reporter, 44 h; Potency, µM (series often up to 41.8 µM), for inactives: at the top dose activity change, negative = inhibition, actives largely listed as inhibitors; 340,000 compounds, 3.4% hits; active = well fitted inhibition curve with a large enough effect; inconclusive = small, poorly fitted or top-dose-only effect, or another doubt; inactive = no such curve, though single readings can be large or run the other way
#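 Cells (1,000/well) were plated 4 h before compound, then infected with HCVcc-Cre virus (~0.5 moi). After 44 h further culture, infection was read as luciferase luminescence following a 15 min substrate incubation at room temperature.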
# FMDV antiviral – foot and mouth disease virus antiviral activity. FMDV antiviral cell-based qHTS. Potency, µM (titrated, usually from 57.9 µM), inactives show at the highest dose activity change, negative = inhibition, actives largely listed as inhibitors. 410,000 compounds, 1.2% hits. AID 1159524; calls by dose curve; tested in HEK293T cells; also: read-out not given here; nearly all actives have a fitted effect of over 45% in size
# Vaccinia Venus – vaccinia inhibition (Venus reporter); Vaccinia virus Venus reporter expression, fluorescence; Potency, µM (highest dose often 36.5 µM), for inactives: at the highest dose activity change, negative = inhibition, most hits filed as inhibitors; 330,000 compounds, 0.46% hits; calls by dose curve; tested in A549 cells; also: nearly all actives have a fitted effect of over 30% in size
# VACV mCherry inh – inhibitors of vaccinia virus infection (mCherry reporter signal) | Vaccinia virus mCherry reporter infection, fluorescence | 310,000 compounds, 0.63% hits | AID 720579 | Potency, µM (top dose mostly 36.5 µM), for the others: top-dose activity change, negative = inhibition, most hits filed as inhibitors; calls by dose curve; tested in A549 cells; also: nearly all actives have a fitted effect of over 35% in size
# Marburg entry inh – inhibitors of Marburg virus binding or cell entry; Marburg virus pseudotyped entry inhibition, cell reporter; Potency, µM (titrated, usually from 37.8 µM), for the others: at the top dose activity change, negative = inhibition, actives largely listed as inhibitors; 300,000 compounds, 1.8% hits; calls by dose curve; tested in HEK293 cells
# * hit, by the source's call; i = inactive; ? = inconclusive; . = not tested or not shown; [ ] = dose if it differs, or a comment. Shown are actives, neighbours in structure and some others; about 5.3% of the full set was active somewhere. % is scaled to controls: 0 for no effect and ±100 for the full control effect; potency is read from the fitted curve at half-maximal effect.
SMILES,Lassa entry inh,HCV inh,FMDV antiviral,Vaccinia Venus,VACV mCherry inh,Marburg entry inh
CCOC(=O)c1oc2nc(CC(C)C)c3c(c2c1N)CCCC3,?,2.8µM*,6%,-25%,?,?
CC(C)(C)C(=O)/C=c1\[nH]c(=O)/c(=C\c2ccc(F)cc2)s1,-9%,-29%,-24%,11µM*,.,-18%[46.1 µM]
CCC(=O)N1CCN(c2ccnc3cc(Cl)ccc23)CC1,10%[46.1 µM],17%,-8%,-24%,-4%,16%[46.1 µM]
CCOC(=O)c1cc(CC)sc1NC(=O)C1CC(=O)NN1Cc1ccccc1 (centres undefined),-4%,5.6µM*,-30%,-28%,?,?
O=C1[C@H]2[C@@H]3[C@@H](O)[C@H](O)CC(=NOCc4ccccc4)[C@H]3CC[C@H]2C(=O)N1C[C@@H]1CCCO1,.,.,.,.,.,-7%[14.2 µM]
CCN1CCC(Nc2ccnc3cc(Cl)ccc23)CC1,17%[46.1 µM],-2%,-2%,-7%,-5%,13µM*
COc1cc(/C=C2\SC(=Nc3ccccc3OC)NC2=O)ccc1O,?,-25%,7%,3%,?,?
O=C(c1ccc(-c2nc3ccccc3s2)o1)N1CCN(c2ccccc2O)CC1,?,?,?,-20%,-30%,?
Cc1nc([N+](=O)[O-])c(SCC(N)=O)n1Cc1ccccc1,.,14%,-2%,-13%,i,.
CCN(CC(O)Cn1c2ccccc2c2ccccc21)S(=O)(=O)c1ccc(C)cc1 (centres undefined),?,3.2µM*,-8%,.,.,?
Nc1nc(CN2CCCCCC2)nc(Nc2ccc(F)cc2)n1,8%,-27%,-6%,0%,-8%,4%[46.1 µM]
Cc1c(N/N=C(\C#N)C(=O)c2ccccc2)c(=O)n(-c2ccccc2)n1C,?,10µM*,-17%,-27%,13µM*,11µM*
CSc1ccccc1NC(=O)CSc1n[nH]c(C)c1[N+](=O)[O-],.,-5%,31%,.,.,.
CC1=C(CC/C(C)=N/NC(N)=S)C(C)(C)CCC1,?,25µM*,-14%,.,.,21µM*
C[C@H](NC(=O)c1nc[nH]c1C(=O)N[C@@H](Cc1ccccc1)C(=O)OC(C)(C)C)C(=O)OC(C)(C)C,.,11µM*,-15%,?,?,.
COc1ccc([C@H]2SCC(=O)Nc3c2c(=O)[nH]n3C2CCCCC2)cc1,.,.,.,.,.,0%
O=c1cnc2cnc(Nc3ccccc3)nc2n1Cc1cccs1,.,.,-2%,.,.,.
Cc1ccccc1NC(=O)c1sc(Cl)nc1C,1%,4%,-2%,?,10µM*,-4%
CC(C)(C)c1ccc(NC(=O)CSc2nnc3scc(-c4ccccc4)n23)cc1,?,.,?,-20%,-25%,-2%[46.1 µM]
C=CCSSSCC=C,.,.,-6%,-6%,-14%,.
Oc1cccc(-c2nnc(-c3cccc(O)c3)nn2)c1,?,?,8.9µM*,-4%,-19%,?
CC1(C)CC(C(CC(=O)O)c2ccccc2)CCO1 (centres undefined),1%,13%,.,9%,-9%,-15%
c1cc2c3c(cccc3c1)C(N1CCOCC1)=N2,?,-7%,-17%,2%,9%,19%[14.2 µM]
CCCCSc1ncnc2c1ncn2C1CCCCO1 (centres undefined),?,-6%,-8%,-10%,i,?
NC(=O)c1sc2nc(N3CCCCC3)c3c(c2c1N)CCCC3,-7%,-8%,20%,.,.,?
SMILES,Lassa entry inh,HCV inh,FMDV antiviral,Vaccinia Venus,VACV mCherry inh,Marburg entry inh
COC(=O)c1c(NC(=O)c2nc3ccccc3s2)sc2c1CC(C)(C)NC2(C)C,.,6%,-28%,11µM*,?,.
C/C(=N/OCO/N=C(\C)c1ccc(F)cc1F)c1ccc(F)cc1F,22%,9%,-18%,-13%,i,10%
CCCSc1cc(NCCOC(C)=O)c([N+](=O)[O-])c2nonc12,3%,5%,0%,-4%,i,?
COc1ccc(/C=c2\[nH]c(=O)/c(=C/c3ccc(OC)c(OC)c3)[nH]c2=O)cc1OC,.,.,.,-9%,24%,.
COc1cc2c(cc1NC(=O)c1cccc(Br)c1)CCCC2,-20%,7.1µM*,-7%,-24%,-2%,-20%
C/C(=N\NC(=O)C1COc2ccccc2O1)c1ccc(C)o1 (centres undefined),23%,3%,11%,-15%,-16%,14%
Cc1ccc(Nc2nc(NCCO)nc3c2cnn3C)cc1Cl,.,13µM*,-13%,.,.,.
CC(=O)c1cc2c(cc1NC(=O)C1CC1)OCO2,0%,11µM*,-9%,-16%,.,0%
COc1ccccc1-c1nnc(NC(=O)c2ccc(S(=O)(=O)N3CCOCC3)cc2)o1,-27%,22%,-19%,-19%,-30%,-13%
COc1ccc(NC(=O)/C(C#N)=C/c2c(C)nn(-c3ccc(F)cc3)c2Cl)cc1Cl,-7%,2%,?,-7%,-11%,5%
COc1ccc(NC(=O)C[C@H]2C(=O)N(CCc3ccccc3)C[C@@H]2CSC)cc1,4%[46.1 µM],.,-17%,1%,-11%,.
COc1ccc2c(c1)CCC1C2=NN(/C(C)=C/C(C)=O)C1c1cccc(F)c1 (centres undefined),0%,11µM*,24%,-26%,-27%,?
CC[n+]1c(-c2ccc(C)cc2)csc1Nc1c(C)n(C)n(-c2ccccc2)c1=O,?,?,32µM*,-27%,-24%,?
CC(NC(=O)c1ccc2ccccc2n1)c1ccc(Br)cc1 (centres undefined),5.6µM*,-21%,-6%,-1%,-1%,?
O=C(CN1C(=O)/C(=C\c2cccc(Br)c2)Oc2ccccc21)NCCCN1CCOCC1,.,6.3µM*,-16%,-15%[7.34 µM],-28%[7.34 µM],.
CCC1CN(C(=O)N2CCC(C(=O)NCCc3ccccc3OC)CC2)c2ccccc2O1 (centres undefined),-8%[46.1 µM],?,-18%,-10%,i,-21%[46.1 µM]
Cc1[nH]c2ccc(C(=O)OC(C)C(=O)N(C)C3CCCCC3)cc2c1C (centres undefined),?,?,0%,-28%,-27%,-28%
COc1ccc(CCn2c(C)nc3ccccc3c2=O)cc1OC,.,0%,-18%,-14%,-4%,.
CCOc1ccc(NS(=O)(=O)c2ccc(C(=O)NCc3ccncc3)cc2)cc1,-9%[46.1 µM],7.1µM*,5%,-23%,-3%,-19%
CCOc1ccccc1C(=O)Nc1ccccc1O,11%,11µM*,-8%,.,.,8%
Cc1sc2ncn(CC(=O)Nc3cccc(C(F)(F)F)c3)c(=O)c2c1S(=O)(=O)N1CCN(C)CC1,-20%[46.1 µM],.,-23%,1%,-14%,-22%[46.1 µM]
CC[C@]12c3[nH]c4ccc(Cl)cc4c3CCN1C(=O)[C@@H](CC(=O)NCc1cccc(C(F)(F)F)c1)C[C@@H]2C(=O)N1CCN(C(=O)c2ccco2)CC1,.,32µM*,?,-17%,-16%,3%
CCOC(=O)c1c2c(n(Cc3ccccc3)c1C)C(=O)C(=O)c1ccccc1-2,?,?,20µM*,4.5µM*,?,5.6µM*

# Source: PubChem BioAssay (National Center for Advancing Translational Sciences (NCATS))
